The values that follow come from PubChem BioAssay.

Assay [1] is described as follows: P. berghei load reduction in hepatocytes – cell-based, HepG2, luciferase luminescence, HepG2 viability, primary screen (AID 624349; in the data active = parasite load remaining mostly below about 12%, no sharp cut-off; inactive = mostly above about 10%;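 note: 100% = mean of DMSO negative control wells on the same plate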). The following applies: P. berghei liver stage in HepG2, luciferase luminescence, concentration not given here; parasite load remaining: stronger effect = lower value; viability: measured here: HepG2 viability without parasites.
Assay [2] is described as follows: EMT-state selective cytotoxicity in co-culture – imaging, PC-3E GFP, TEM4-18 mCherry, primary screen (AID 1345086;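 active = compounds killing one labelled cell type while sparing the other, by normalised counts and ratio limits, not self-fluorescent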;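 for all read-outs here: cells exposed to compound for 72 h before imaging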;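 for red/green cell ratio (normalised): normalised mesenchymal count divided by normalised epithelial count so high means epithelial killing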). Conditions: PC-3E GFP / TEM4-18 mCherry co-culture, imaging cell counts, at 1 µM; for red/green cell ratio (normalised): actives lie on both sides.
A short description of assay [3]: viability loss with induced miR-34 in A549 – imaging, A549 dox-inducible miR-34, nuclei and caspase counts, primary screen (AID 1347080;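 active = compounds whose cell count with miR-34 switched on is under 0.7 times the count with it off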). The following applies: A549 miR-34 inducible, Hoechst nuclei count, 48 h.
Assay [4] in a line: compounds altering circadian rhythm period length – cell-based, LOPAC library, luminescence reporter (AID 2774).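 Note: values are relative to mean of DMSO wells on each plate.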 Conditions: circadian reporter cells, at 7 µM, actives lie on both sides.
Assay [5] has as its system Hepatitis C virus NS3 helicase. The assay is described as follows: blockers of NS3h binding to ssDNA – biochemical, fluorescence polarization, LOPAC1280 library, primary screen (AID 687035; in the data active = inhibition above about 37%). Conditions: Purified HCV NS3 helicase, Cy5-dT15 ssDNA binding fluorescence polarization; stronger effect = higher value; concentration not given here. In general terms: Polarisation of emitted light reports the rotation of a fluorescent probe.

A short description of assay [6]: compounds altering Cy5-DNA-NS3h complex signal – biochemical, LOPAC1280, artefact control for HCV NS3 helicase inhibitor project (AID 687037). The following applies: Cy5-DNA-NS3h complex fluorescence interference counterscreen. Background: Counterscreens check selectivity or assay interference.
Assay [7] deals with Aerobactin synthetase IucA (Klebsiella pneumoniae). The assay is described as follows: inhibition of K. pneumoniae IucA enzyme – biochemical, Tocris library, absorbance (AID 1345561).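 Note: 100% = enzyme without compound and 0% = no enzyme.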 The following applies: purified IucA enzyme assay, absorbance (OD) read-out; stronger effect = lower value;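 tested at 8 µM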.
Assay [8] relates to Aerobactin synthetase IucA (Klebsiella pneumoniae, hypervirulent). Description: biochemical IucA inhibition screen of LOPAC library by absorbance (AID 1346212).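 Note: 100% = no compound wells and 0% = no enzyme wells.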 The following applies: IucA enzyme assay, absorbance (OD) readout; stronger effect = lower value;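 tested at 8 µM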.
Assay [9] is described as follows: blockers of cellular phospholipid synthesis – cell-based, LOPAC library, screen 4, primary screen (AID 1347384). The following applies: animal cells, phospholipid biosynthesis inhibition screen; at 10 µM.
Assay [10] in a line: galactose survival enhancers in mitochondrial complex I cybrids – cell-based, galactose medium, ATP luminescence, primary screen (AID 1645843;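 active = z-score of at least 1.8 in each of two replicates, scored against plate mean and spread of sample wells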;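 note: positive z means more ATP and so rescue of galactose-driven cybrid death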). The following applies: complex I mutant cybrid cells, 72 h, stronger effect = higher value.
Assay [11] is described as follows: yeast 75Q aggregation reduction – 75Q-TubU reporter (AID 1593). Conditions: Yeast 75Q polyglutamine aggregation reporter.
Assay [12] is described as follows: restoration of touch response, mutant HTT neurons – whole organism, C. elegans mechanosensory neurons, N-terminal huntingtin (AID 1599). The following applies: C. elegans polyQ-huntingtin mechanosensory neurons, stronger effect = higher value.
Assay [13] in a line: blockers of cytochrome c efflux from mitochondria – biochemical, purified mitochondria (AID 1603).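 Note: mouse liver mitochondria challenged with calcium chloride; signal normalized to the plate average as 100%.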 The following applies: stronger effect = lower value.
Assay [14] in a line: polyglutamine aggregate formation blockers (AID 1604). The following applies: polyglutamine-induced protein aggregation inhibition assay; stronger effect = higher value; tested at 2.5 µM.
Assay [15] in a line: glutamate transport activators, MN-1 cells, MN-1 cell line (AID 1612).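 Note: tested at 1 µM final; 0% = mean of DMSO vehicle wells on each plate; positive means more glutamate uptake than control and negative means less.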 The following applies: MN-1 motor neuron cells, stronger effect = higher value.
Assay [16] can be described thus: 75Q-TubH aggregate inhibition, S. cerevisiae, yeast (AID 1616). The following applies: S. cerevisiae 75Q-TubH polyglutamine aggregation suppression; stronger effect = higher value.
Where [17] appears, read: measured here: epithelial PC-3E GFP cell survival.
[18] abbreviates: measured here: mesenchymal TEM4-18 mCherry cell survival.
Setting [19] is: stronger effect = lower value, cell number ratio, induced over uninduced.
The mark [20] stands for this setting: measured here: relative caspase fold change +Dox/-Dox.
Setting [21] is: measured here: total cells with miR-34 induction, stronger effect = lower value.
Setting [22] is: measured here: total cells without miR-34 induction.

Values joined by “and” are separate entries in the source; they are usually repeats but may differ in a detail not shown here. Equal entries are not always repeated. For some of these results: Measured potencies and affinities stand elsewhere. Active and inactive are the calls of the source. Unless noted, the rule behind the calls is not given here.

What is called viability is a per cent measure of how many cells are alive, often set against a control. Consider `C[C@]12CC[C@H](OC3OC(O)C(O)C(O)C3O)C=C1CCC1C2CC[C@]2(C)[C@@H](c3ccc(=O)oc3)CC[C@]12O` (stereo partly specified), for which the parasite load remaining in assay [1] is -0.075% (inactive). The compound further displayed a viability in [1] of 22.8%. In assay [2] (counts scaled to control wells, 1 = unselective), the red/green cell ratio (normalised) is 0.18 (inactive). In addition, the normalised cell number in assay [2] (setting [17]) came to 0.18; in assay [2] (setting [18]) it was 0.03. In addition, the fold change is 0.742 (inactive) in assay [3] (setting [19]) and 0.885 in assay [3] (setting [20]). Further, the cell count in [3] (setting [21]) amounted to 150; in [3] (setting [22]), 202.

The inhibition is the change of the read-out against control, counted positive when it falls. The remaining activity is the signal under treatment as a percentage of the control signal. Turning to `NCc1cc(=O)[nH]o1`, the period change in assay [4] was -0.1 h (inactive). Besides, the inhibition in assay [5] is -3% (inactive). The fluorescence ratio (interference) in assay [6] is 1 (inactive). The results for the remaining activity in assay [7] and in assay [8] were 112% (inactive) and 89% (inactive), respectively. Besides, the fold change in [3] (stronger effect = lower value) was 0.974 (inactive); in assay [3] (setting [19]), 0.899 (inactive); in assay [3] (setting [20]), 1.71 and 1.62. In addition, the cell count in assay [3] (setting [21]) is 10400 and 8970; in assay [3] (setting [22]) it was 10700 and 9980. The compound was called inactive in assay [9]. Also, in assay [10], the z-score is 0.465 (inactive) and -0.045 (inactive).

Consider `Cc1[nH]c2ccc(O)cc2c1CCN`, for which the period change in assay [4] was 0.13 h (inactive). Besides, in assay [5], the inhibition was -6% (inactive). Besides, the fluorescence ratio (interference) in assay [6] was 0.9 (inactive). Further, the remaining activity in [7] was 104% (inactive); in [8] it was 118% (inactive). The fold change in assay [3] (stronger effect = lower value) is 1.04 (inactive) and 1.02 (inactive); in assay [3] (setting [20]), 0.914 and 0.703. The cell count in assay [3] (setting [21]) is 10800 and 9460; in [3] (setting [22]), 10400 and 9310. The result in [9] was inactive. Further, in [10], the z-score was 0.345 (inactive) and -0.12 (inactive).

For `O=C(O)CCCO`, in assay [1], the parasite load remaining is 64.2% (inactive). In assay [1], this compound yielded a viability of 92.7%. For the same compound, in [2], the red/green cell ratio (normalised) was 1 (inactive). The normalised cell number in assay [2] (setting [17]) and in [2] (setting [18]) was 0.91 each time. Besides, the fold change in assay [3] (stronger effect = lower value) was 0.926 (inactive); in assay [3] (setting [20]), 0.797. For the same compound, the cell count was 11100 in assay [3] (setting [21]) and 11900 in assay [3] (setting [22]).

Turning to `C=CC[C@]1(O)CCC2C3CCC4=CC(=O)CCC4=C3C=C[C@@]21C` (stereo partly specified), the parasite load remaining in assay [1] was 26.4% (inactive). Also, the viability in assay [1] was found to be 98.9%. In assay [2], the red/green cell ratio (normalised) is 0.86 (inactive). For the same compound, the normalised cell number came out at 0.92 in assay [2] (setting [17]) and 0.79 in assay [2] (setting [18]). Further, the fold change in assay [3] (stronger effect = lower value) was 0.89 (inactive); in assay [3] (setting [20]), 1.39. Besides, the cell count in assay [3] (setting [21]) was 10300; in [3] (setting [22]), 11500.

Regarding `NCCc1c[nH]c2ccc(C(N)=O)cc12`, in [4], the period change is -0.055 h (inactive). For the same compound, the inhibition in [5] was -3% (inactive). Besides, in [6], the fluorescence ratio (interference) is 1 (inactive). Further, the remaining activity in assay [7] is 111% (inactive); in assay [8], 90% (inactive). Further, the fold change in [3] (stronger effect = lower value) is 0.977 (inactive) and 0.883 (inactive); in assay [3] (setting [20]), 1.26 and 0.923. The cell count in assay [3] (setting [21]) was 10000 and 7810; in assay [3] (setting [22]), 10300 and 8850. Further, the call in assay [9] was inactive. Moreover, the z-score in assay [10] was 0.31 (inactive) and 0.705 (inactive).

On to `CC(=O)O[C@H]1C[C@H](O[C@H]2[C@@H](O)C[C@H](O[C@H]3[C@@H](O)C[C@H](O[C@H]4CC[C@@]5(C)C(CCC6C5C[C@@H](O)[C@]5(C)[C@@H](C7=CC(=O)OC7)CC[C@]65O)C4)O[C@@H]3C)O[C@@H]2C)O[C@H](C)[C@H]1O[C@@H]1O[C@H](CO)[C@@H](O)[C@H](O)[C@H]1O` (stereo partly specified), for which the score in assay [11] came to 1.1. Further, the rescue above control in [12] is 3.88. Besides, in assay [13], the cytochrome c release ratio came out at 0.86. In addition, in assay [14], the inhibition of aggregation was 100%. For the same compound, the glutamate uptake change in assay [15] was -5.55%. In assay [16], this compound displayed an aggregation suppression score of 1.31. In addition, the parasite load remaining in assay [1] was 31.4% (inactive) and 0.905% (inactive). The viability in [1] was 50.8% and 15.3%. In assay [2], the red/green cell ratio (normalised) was 0.22 (inactive). For the same compound, the normalised cell number in assay [2] (setting [17]) was determined as 0.27; in assay [2] (setting [18]), 0.06. The fold change in assay [3] (stronger effect = lower value) is 0.6 (active); in assay [3] (setting [20]), 2.31. For the same compound, the cell count in [3] (setting [21]) was found to be 258; in [3] (setting [22]), 431.
